CYP2C9 act: activators of human CYP2C9 | P11712 | recombinant CYP2C9, luciferin-H conversion, luminescence; active compounds read high; factor 1 = untreated enzyme, 0 = blocked | activation factor at 5 µM | 1.4% of 96,000 active | AID 1024;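 active = activation factor of 2 or more for CYP2C9 at a 5 µM dose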;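 also: 0 = sulfaphenazole-blocked wells and 1 = vehicle-only wells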
PLAP act: activators of human placental alkaline phosphatase; P05187; purified PLAP enzyme, luminescent substrate read-out; active compounds read high; activation fold at 20 µM; 1.2% of 96,000 active; in the data active = activation fold above about 2
Target sequence (P05187 whole entry, looked up): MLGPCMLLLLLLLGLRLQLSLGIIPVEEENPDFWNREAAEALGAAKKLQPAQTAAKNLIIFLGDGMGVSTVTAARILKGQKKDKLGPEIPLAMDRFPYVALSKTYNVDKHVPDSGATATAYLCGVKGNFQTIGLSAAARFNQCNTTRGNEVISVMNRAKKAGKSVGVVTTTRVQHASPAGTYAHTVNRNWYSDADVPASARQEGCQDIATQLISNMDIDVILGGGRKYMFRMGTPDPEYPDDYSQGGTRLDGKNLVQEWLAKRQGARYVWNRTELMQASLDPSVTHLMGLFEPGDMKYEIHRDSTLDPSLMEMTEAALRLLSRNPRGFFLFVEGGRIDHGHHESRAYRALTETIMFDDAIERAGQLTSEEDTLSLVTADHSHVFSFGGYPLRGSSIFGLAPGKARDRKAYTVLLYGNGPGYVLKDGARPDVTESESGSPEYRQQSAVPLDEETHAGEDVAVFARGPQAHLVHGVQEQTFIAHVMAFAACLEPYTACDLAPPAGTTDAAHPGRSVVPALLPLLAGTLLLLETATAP
CYP2C9 inhib: human CYP2C9 inhibition; P11712; CYP2C9 Supersomes, luciferin-H conversion, luminescence; inhibition, % at 5 µM; 20% of 96,000 active;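 active = blocking of liver enzyme CYP2C9 beyond about 50% at 5 µM, limit read from the data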
CYP2C19 inhib: blocks human cytochrome P450 2C19. CYP2C19 Supersomes, luciferin-H EGE luminescence, 30 min. inhibition, % at 5 µM. AID 778. P33261. 21% of 96,000 active;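 active = CYP2C19 inhibition above a set limit at 5 µM in the primary screen, cut at about 50% in these data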;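 also: plate controls were negative control wells for no effect and 2.5 mM tranylcypromine positive control for full effect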
CYP2C19 act: increases human CYP2C19 enzyme activity; 96,000 tested, under 10 active; P33261; recombinant CYP2C19, luciferin-H EGE luminescence; active compounds read high; 0 = fully inhibited enzyme, 1 = untreated enzyme; activation factor at 5 µM; AID 1025;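 active = activation factor of at least 2 at 5 µM in the primary screen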;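 also: 0 = wells with 2.5 mM tranylcypromine and 1 = vehicle-only wells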
Active calls of the source: *. In the library only some 31% were active in any assay of this set; here they are far more common.

SMILES	CYP2C9 act	PLAP act	CYP2C9 inhib	CYP2C19 inhib	CYP2C19 act
Cc1nnc(NC(=O)CSc2nnc(Cc3ccccc3)n2-c2ccccc2)s1	0.7	1.4	34	6	0.9
COc1ccc(-c2nnn(CC(=O)N(CC(=O)NC3CCCC3)c3cccc(C)c3)n2)cc1OC	0.6	1.5	42	36	0.6
Cc1ccccc1-c1nc(CS(=O)CC(=O)NCCCN(C)c2ccccc2)c(C)o1 (stereo not drawn)	1.5	1.4	-46	18	0.8
O=C(Nc1cccc(-c2nnc(-c3ccccc3)o2)c1)c1ccc(Br)o1	0.3	0.9	69*	33	0.7
CC(=O)c1ccc(N2CCN(c3ccc(S(=O)(=O)N4CCN(C)CC4)cn3)CC2)cc1	1	1	4	-10	1.1
Cc1noc(C)c1Cc1ccc(O)cc1	0.7	1	31	23	0.8
Cc1ccc(C(=O)NCC(C)(C)N2CCOCC2)s1	1	0.9	2	55*	0.4
Cc1ccc(NC(=O)c2ccc(OC(=O)c3cc4ccccc4o3)cc2)cc1	0.7	0.9	30	10	0.9
C=CCc1ccccc1OCC(O)CN1CCN(c2ccc(OC)cc2)CC1 (stereo not drawn)	0.9	1.4	8	50*	0.5
CCOC(=O)C1CCCN(C(=O)C2CCCN(S(C)(=O)=O)C2)C1 (stereo not drawn)	1.1	1.2	-7	-6	1.1
CCS(=O)(=O)N1CCC(C(=O)NCc2ccccc2OC)CC1	1.3	1	-35	-6	1.1
Cc1ccc(NC(=O)CN(C)C(=O)CSc2n[nH]c(N)n2)cc1	0.9	1.2	7	-1	1
O=C(N/N=C/c1cn(-c2ccccc2)nc1-c1ccc(F)cc1)c1ccc2c(c1)OCO2	0.4	1.1	64*	34	0.7
COc1ccc(Cl)cc1S(=O)(=O)n1ccnc1C(C)C	0.8	1	21	74*	0.3
CCc1nnc(NC(=O)CN2CCN(C3CCCCC3)CC2)s1	1.1	1.1	-9	-12	1.1
O=C(Nc1cccc(C(F)(F)F)c1)C1C2CC3OC(=O)C1C3C2 (stereo not drawn)	1.4	1	-42	9	0.9
COc1cc(NC2c3ccccc3C(=O)N2Cc2ccc3c(c2)OCO3)cc(OC)c1OC (stereo not drawn)	0.4	1.1	64*	98*	0
Cc1cc(=O)[nH]c(-c2ccccc2)n1	0.9	1	5	2	1
COC(=O)c1c(-c2ccc(Br)cc2)noc1N	0.5	1	50	78*	0.2
COc1ccc(C2CC(C(F)(F)F)n3nc(C(=O)NCc4cn(C)nc4C)c(Cl)c3N2)cc1 (stereo not drawn)	1	1.6	-5	-3	1
NS(=O)(=O)c1ccc(NCc2ccccc2OCc2ccccc2F)cc1	0.2	0.7	75*	40	0.6
Cc1cc(C)nc(NC2=NCC(=O)N2c2ccc(F)c(Cl)c2)n1	1.2	1.6	-21	-20	1.2
CCC(CC)C(=O)Nc1ccc(Cl)c(Cl)c1	0.6	0.9	38	67*	0.3
CCOc1ccc2[nH]c(S(=O)(=O)CC)nc2c1Cl	0.6	0.9	36	-14	1.1
COc1ccc(OC)c(NC(=O)CN2C(=O)c3ccccc3S2(=O)=O)c1	1	0.9	-1	9	0.9
SMILES	CYP2C9 act	PLAP act	CYP2C9 inhib	CYP2C19 inhib	CYP2C19 act
C=CCOc1c(Cl)cc(CNc2ccc(C)c(Cl)c2)cc1OC	0.4	0.5	57*	38	0.6
Cc1ccc(N(CN2C(=O)NC(C)(C)C2=O)CN2C(=O)NC(C)(C)C2=O)cc1	1	1	-3	51*	0.5
CCN(c1cccc(C)c1)S(=O)(=O)c1cnc[nH]1	0	1.1	98*	97*	0
CCOC(=O)C1=C2N(C)c3ccccc3N2CCC1=O	1.1	0.9	-10	-8	1.1
CCN(CC)S(=O)(=O)c1cccc(-c2nnc(SCc3nc4ccccc4s3)o2)c1	0.9	1.8	10	93*	0.1
N=c1n(CCN2CCCCC2)c2ccccc2n1CC(O)c1cccc(Br)c1 (stereo not drawn)	1	2*	2	6	0.9

Source: PubChem BioAssay
